According to PubChem BioAssay AID1159580 (chemical genetic matrix, 2015):
Among all 5,500 compounds or so, about 2,000 (36%) were called active. Not shown: some 18% with an inconclusive outcome. The list shows a part of the results. A number with no mark means an inactive call. Rule as the data show it: active = normalized growth mostly below about 0.91 (no sharp cut-off); inconclusive = no clear call, values can overlap the other calls; inactive = mostly above about 0.92.

Experiment: chemical genetic growth profiling, strain panel (AID 1159580);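 also: tested at 20 µM; growth read once vehicle control cultures reached saturation at 30 °C; 1 = growth at the plate median or of vehicle wells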
Conditions: growth OD
[1] = S. cerevisiae deletion strains, locus YAL013W, strain DEP1, stronger effect = lower value
[2] = S. cerevisiae deletion strains, locus YBR229C, strain ROT2, stronger effect = lower value
[3] = S. cerevisiae deletion strains, locus YCL061C, strain MRC1, stronger effect = lower value
[4] = S. cerevisiae deletion strains, locus YDL101C, strain DUN1, stronger effect = lower value
[5] = S. cerevisiae deletion strains, locus YDL134C, strain PPH21, stronger effect = lower value
[6] = S. cerevisiae deletion strains, locus YDR150W, strain NUM1, stronger effect = lower value
[7] = S. cerevisiae deletion strains, locus YEL061C, strain CIN8, stronger effect = lower value
[8] = S. cerevisiae deletion strains, locus YGR078C, strain PAC10, stronger effect = lower value
[9] = S. cerevisiae deletion strains, locus YGR229C, strain SMI1, stronger effect = lower value
[10] = S. cerevisiae deletion strains, locus YHR030C, strain SLT2, stronger effect = lower value
[11] = S. cerevisiae deletion strains, locus YHR087W, strain rtc3, stronger effect = lower value
[12] = S. cerevisiae deletion strains, locus YJR043C, strain POL32, stronger effect = lower value
[13] = S. cerevisiae deletion strains, locus YJR075W, strain HOC1, stronger effect = lower value
[14] = S. cerevisiae deletion strains, locus YLR039C, strain RIC1, stronger effect = lower value
[15] = S. cerevisiae deletion strains, locus YLR058C, strain SHM2 (second series), stronger effect = lower value
[16] = S. cerevisiae deletion strains, locus YLR085C, strain ARP6, stronger effect = lower value
[17] = S. cerevisiae deletion strains, locus YLR262C, strain YPT6, stronger effect = lower value
[18] = S. cerevisiae deletion strains, locus YML094W, strain GIM5, stronger effect = lower value
[19] = S. cerevisiae deletion strains, locus YMR219W, strain ESC1, stronger effect = lower value
[20] = S. cerevisiae deletion strains, locus YMR263W, strain SAP30, stronger effect = lower value
[21] = S. cerevisiae deletion strains, locus YMR307W, strain GAS1, stronger effect = lower value
[22] = S. cerevisiae deletion strains, locus YNL153C, strain GIM3, stronger effect = lower value
[23] = S. cerevisiae deletion strains, locus YNL298W, strain CLA4 (second series), stronger effect = lower value
[24] = S. cerevisiae deletion strains, locus YNL322C, strain KRE1, stronger effect = lower value
[25] = S. cerevisiae deletion strains, locus YNR030W, strain Alg12, stronger effect = lower value
[26] = S. cerevisiae deletion strains, locus YOL006C, strain TOP1, stronger effect = lower value
[27] = S. cerevisiae deletion strains, locus YPL055C, strain LGE1, stronger effect = lower value
[28] = S. cerevisiae deletion strains, locus YPL241C, strain CIN2, stronger effect = lower value
[29] = S. cerevisiae deletion strains, locus YPR135W, strain CTF4, stronger effect = lower value
[30] = S. cerevisiae deletion strains, locus YKL190W, strain CNB1, stronger effect = lower value
[31] = S. cerevisiae deletion strains, locus YNL128W, strain TEP1, stronger effect = lower value

CN(C)C=Nc1nnc(Sc2ncccc2[N+](=O)[O-])s1
normalized growth [1]: 0.999 | normalized growth [2]: 1 | normalized growth [3]: 1.01 | normalized growth [4]: 1.01 | normalized growth [5]: 1.01 | normalized growth [6]: 0.987 | normalized growth [7]: 0.995 | normalized growth [8]: 1 | normalized growth [9]: 0.992 | normalized growth [10]: 1 | normalized growth [11]: 1.01 | normalized growth [12]: 0.985 | normalized growth [13]: 0.997 | normalized growth [14]: 1.03 | normalized growth [15]: 1 | normalized growth [16]: 1.06 | normalized growth [17]: 1.03 | normalized growth [18]: 1.01 | normalized growth [19]: 1.01 | normalized growth [20]: 0.995 | normalized growth [21]: 0.983 | normalized growth [22]: 0.977 | normalized growth [23]: 1.06 | normalized growth [24]: 1.02 | normalized growth [25]: 1.04 | normalized growth [26]: 1.01 | normalized growth [27]: 0.988 | normalized growth [28]: 1.02 | normalized growth [29]: 1.06

CC(C)(C)NS(=O)(=O)NC(C)(C)C
normalized growth [1]: 0.995 | normalized growth [2]: 1 | normalized growth [3]: 1.03 | normalized growth [4]: 0.977 | normalized growth [6]: 0.88 | normalized growth [7]: 1.01 | normalized growth [8]: 0.999 | normalized growth [10]: 0.952 | normalized growth [11]: 0.964 | normalized growth (S. cerevisiae deletion strains, locus YJL187C, strain SWE1, stronger effect = lower value): 0.999 | normalized growth [12]: 0.998 | normalized growth [13]: 1.02 | normalized growth [30]: 1 | normalized growth [14]: 1.02 | normalized growth [15]: 1 | normalized growth [16]: 0.999 | normalized growth [17]: 1.02 | normalized growth [18]: 0.976 | normalized growth [19]: 0.995 | normalized growth [20]: 1.04 | normalized growth [31]: 0.997 | normalized growth [22]: 1.01 | normalized growth [23]: 0.973 | normalized growth [24]: 1 | normalized growth [25]: 1.01 | normalized growth [26]: 1.01 | normalized growth [27]: 0.921 | normalized growth [28]: 1.16 [resistant] (active) | normalized growth [29]: 1.02

NCC(CC(=O)O)c1ccc(Cl)s1 (centres undefined)
normalized growth [1]: 0.991 | normalized growth (S. cerevisiae deletion strains, locus YBR021W, strain FUR4, stronger effect = lower value): 0.96 | normalized growth [2]: 0.99 | normalized growth (S. cerevisiae deletion strains, locus YCL029C, strain bik1, stronger effect = lower value): 0.985 | normalized growth (S. cerevisiae deletion strains, locus YDL035C, strain GPR1, stronger effect = lower value): 0.994 | normalized growth (S. cerevisiae deletion strains, locus YDL074C, strain BRE1, stronger effect = lower value): 1.02 | normalized growth [4]: 0.992 | normalized growth [5]: 0.982 | normalized growth (S. cerevisiae deletion strains, locus YDL185W, strain tfp1, stronger effect = lower value): 0.978 | normalized growth (S. cerevisiae deletion strains, locus YDL192W, strain arf1, stronger effect = lower value): 0.987 | normalized growth (S. cerevisiae deletion strains, locus YDR101C, strain arx1, stronger effect = lower value): 0.998 | normalized growth [6]: 1 | normalized growth (S. cerevisiae deletion strains, locus YDR162C, strain NBP2, stronger effect = lower value): 1.03 | normalized growth (S. cerevisiae deletion strains, locus YDR318W, strain mcm21, stronger effect = lower value): 0.968 | normalized growth (S. cerevisiae deletion strains, locus YDR388W, stronger effect = lower value): 0.99 | normalized growth (S. cerevisiae deletion strains, locus YDR502C, strain sam2, stronger effect = lower value): 0.996 | normalized growth [7]: 0.994 | normalized growth (S. cerevisiae deletion strains, locus YER110C, stronger effect = lower value): 0.979 | normalized growth (S. cerevisiae deletion strains, locus YER155C, strain BEM2, stronger effect = lower value): 1 | normalized growth (S. cerevisiae deletion strains, locus YER167W, strain BCK2, stronger effect = lower value): 0.973 | normalized growth (S. cerevisiae deletion strains, locus YGL078C, strain dbp3, stronger effect = lower value): 0.995 | normalized growth (S. cerevisiae deletion strains, locus YGL086W, strain mad1, stronger effect = lower value): 0.958 | normalized growth (S. cerevisiae deletion strains, locus YGL248W, strain PDE1, stronger effect = lower value): 0.987 | normalized growth [8]: 0.994 | normalized growth (S. cerevisiae deletion strains, locus YGR135W, strain pre9, stronger effect = lower value): 0.974 | normalized growth [9]: 0.958 | normalized growth (S. cerevisiae deletion strains, locus YGR252W, strain gcn5, stronger effect = lower value): 0.926 | normalized growth [10]: 0.989 | normalized growth (S. cerevisiae deletion strains, locus YHR079C, strain IRE1 (second series), stronger effect = lower value): 0.992 | normalized growth (S. cerevisiae deletion strains, locus YHR094C, strain hxt1, stronger effect = lower value): 0.991 | normalized growth (S. cerevisiae deletion strains, locus YHR129C, strain ARP1, stronger effect = lower value): 0.99 | normalized growth (S. cerevisiae deletion strains, locus YHR200W, strain rpn10, stronger effect = lower value): 0.978 | normalized growth (S. cerevisiae deletion strains, locus YIL066C, strain RNR3, stronger effect = lower value): 0.979 | normalized growth (S. cerevisiae deletion strains, locus YIL073C, strain SPO22, stronger effect = lower value): 0.959 | normalized growth (S. cerevisiae deletion strains, locus YIL125W, strain kgd1, stronger effect = lower value): 1.01 | normalized growth (S. cerevisiae deletion strains, locus YIR030C, strain dcg1, stronger effect = lower value): 0.993 | normalized growth (S. cerevisiae deletion strains, locus YJL095W, strain BCK1, stronger effect = lower value): 0.991 | normalized growth (S. cerevisiae deletion strains, locus YJL134W, strain LCB3, stronger effect = lower value): 0.989 | normalized growth (S. cerevisiae deletion strains, locus YJL168C, strain set2, stronger effect = lower value): 0.996 | normalized growth (S. cerevisiae deletion strains, locus YJL187C, strain SWE1 (second series), stronger effect = lower value): 0.999 | normalized growth [12]: 0.964 | normalized growth [13]: 1.06 | normalized growth (S. cerevisiae deletion strains, locus YKL009W, strain mrt4, stronger effect = lower value): 1 | normalized growth (S. cerevisiae deletion strains, locus YKL068W, stronger effect = lower value): 0.989 | normalized growth (S. cerevisiae deletion strains, locus YKL085W, strain MDH1 (second series), stronger effect = lower value): 1.02 | normalized growth (S. cerevisiae deletion strains, locus YKL085W, strain MDH1, stronger effect = lower value): 1.02 | normalized growth [30]: 0.997 | normalized growth (S. cerevisiae deletion strains, locus YKR001C, strain vps1, stronger effect = lower value): 0.947 | normalized growth [14]: 1.01 | normalized growth (S. cerevisiae deletion strains, locus YLR058C, strain SHM2, stronger effect = lower value): 0.985 | normalized growth (S. cerevisiae deletion strains, locus YLR102C, strain apc9, stronger effect = lower value): 0.998 | normalized growth [17]: 1.03 | normalized growth (S. cerevisiae deletion strains, locus YLR268W, strain sec22, stronger effect = lower value): 0.988 | normalized growth (S. cerevisiae deletion strains, locus YLR330W, strain CHS5, stronger effect = lower value): 0.993 | normalized growth (S. cerevisiae deletion strains, locus YLR342W, strain FKS1 (second series), stronger effect = lower value): 0.978 | normalized growth (S. cerevisiae deletion strains, locus YLR371W, strain rom2, stronger effect = lower value): 0.986 | normalized growth (S. cerevisiae deletion strains, locus YLR418C, strain cdc73, stronger effect = lower value): 0.914 | normalized growth (S. cerevisiae deletion strains, locus YML016C, strain PPZ1, stronger effect = lower value): 0.984 | normalized growth (S. cerevisiae deletion strains, locus YML032C, strain rad52, stronger effect = lower value): 0.963 | normalized growth (S. cerevisiae deletion strains, locus YML124C, strain tub3, stronger effect = lower value): 0.979 | normalized growth (S. cerevisiae deletion strains, locus YMR078C, strain ctf18, stronger effect = lower value): 0.989 | normalized growth (S. cerevisiae deletion strains, locus YMR223W, strain ubp8, stronger effect = lower value): 0.958 | normalized growth [20]: 1.01 | normalized growth [21]: 0.959 | normalized growth (S. cerevisiae deletion strains, locus YNL067W, strain RPL9B, stronger effect = lower value): 1.02 | normalized growth [31]: 1.02 | normalized growth [22]: 1.02 | normalized growth (S. cerevisiae deletion strains, locus YNL233W, strain BNI4, stronger effect = lower value): 0.989 | normalized growth (S. cerevisiae deletion strains, locus YNL250W, strain rad50, stronger effect = lower value): 0.995 | normalized growth (S. cerevisiae deletion strains, locus YNL271C, strain bni1, stronger effect = lower value): 0.988 | normalized growth (S. cerevisiae deletion strains, locus YNL298W, strain CLA4, stronger effect = lower value): 0.988 | normalized growth (S. cerevisiae deletion strains, locus YNL307C, strain MCK1, stronger effect = lower value): 0.954 | normalized growth [24]: 0.999 | normalized growth (S. cerevisiae deletion strains, locus YNR052C, strain pop2, stronger effect = lower value): 0.981 | normalized growth [26]: 0.973 | normalized growth (S. cerevisiae deletion strains, locus YOL012C, strain htz1): 1.87 | normalized growth (S. cerevisiae deletion strains, locus YOL147C, strain pex11, stronger effect = lower value): 0.998 | normalized growth (S. cerevisiae deletion strains, locus YOR061W, strain CKA2, stronger effect = lower value): 0.997 | normalized growth (S. cerevisiae deletion strains, locus YOR069W, strain VPS5, stronger effect = lower value): 0.983 | normalized growth (S. cerevisiae deletion strains, locus YOR136W, strain idh2, stronger effect = lower value): 0.981 | normalized growth (S. cerevisiae deletion strains, locus YOR144C, strain elg1, stronger effect = lower value): 0.987 | normalized growth (S. cerevisiae deletion strains, locus YOR184W, strain ser1, stronger effect = lower value): 0.94 | normalized growth (S. cerevisiae deletion strains, locus YOR316C, strain cot1, stronger effect = lower value): 0.992 | normalized growth [27]: 1.05 | normalized growth [28]: 0.993 | normalized growth (S. cerevisiae deletion strains, locus YPR119W, strain clb2, stronger effect = lower value): 0.994 | normalized growth (S. cerevisiae deletion strains, locus YPR141C, strain kar3, stronger effect = lower value): 0.982 | normalized growth (S. cerevisiae deletion strains, locus YPR163C, strain tif3, stronger effect = lower value): 0.991 | normalized growth (S. cerevisiae deletion strains, locus YPR167C, strain met16, stronger effect = lower value): 0.99 | normalized growth (S. cerevisiae deletion strains, strain wtn01, stronger effect = lower value): 0.988 | normalized growth (S. cerevisiae strains, strain wild type, stronger effect = lower value): 0.979
